Records with an inconclusive call do not appear.

This experiment can be described thus: qHTS Assay for Lipid Storage Modulators (AID 1519). Particulars: Drosophila S3 cells, BODIPY lipid droplet/cell ratio, laser cytometry; measured here: cell count channel max response; cells loaded with oleic acid. In outline:
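Cells seeded at 5,000 per well were treated with compounds over a concentration series and loaded with oleic acid (400 uM, as added). Lipid droplet fluorescence (488 nm excitation, 500-530 nm channel) was read by laser-scanning cytometry and normalized to 20 uM Triacsin C.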
In the case of `Clc1ccccc1-c1nccc(-n2ccnc2)n1`, the max response came to 4.29%.

With `Cc1cccc(CNc2ccnc(-c3ccoc3)n2)c1`, the max response turned out to be 1.7%.

`c1nc(NC2CCNCC2)c2cc(-c3ccc4c(c3)OCO4)ccc2n1`: the max response is 1.52%.

Take `O=c1c(-c2ccccc2)nc2cnc(Oc3ccccc3)nc2n1Cc1cccs1`: the max response is 21.8%.

On to `COc1ccc(-n2c(=O)c(-c3cn(C)c4ccccc34)nc3cnc(OC)nc32)cc1`, for which the max response was 4.94%.

In the case of `CN(C)c1ncc2ncc(=O)n(CCC#N)c2n1`, the max response came to 25.3%.

With `COc1ccccc1CNc1ncncc1-c1ccoc1`, the max response is -3.49%.

For the compound `COc1ncc2ncc(=O)n(Cc3cccs3)c2n1`, the max response stood at 9.65%.

Take `FC(F)(F)c1ccccc1-c1cc(N2CCNCC2)ncn1`: the max response was determined as 13.9%.

`CC(=O)NCCNc1nc(-c2ccccc2C(F)(F)F)nc2ccccc12`: the max response was 11.9%.

Take `COc1ccccc1CNc1ccnc(-c2ccoc2)n1`: the max response is -15.1%.

Take `Cc1ccccc1-c1cncnc1Nc1ccc(F)cc1`: the max response was -4.87%.

For `CN(Cc1ccco1)c1cc(-c2ccccc2Cl)ncn1`, the max response was -2.55%.

On to `COc1ccc(-n2c(=O)cnc3cnc(Oc4ccccc4)nc32)cc1`, for which the max response was found to be 3.82%.

On to `COc1ncc2nc(-c3cccc(C#N)c3)c(=O)n(CCC#N)c2n1`, for which the max response was 14.2%.

Regarding `CN(Cc1ccco1)c1ncnc2ccc(-c3cccc(C#N)c3)cc12`, the max response is -3.6%.

As for `c1ccc(CNc2ccnc(-c3ccoc3)n2)cc1`, the max response turned out to be 7.25%.

In the case of `COc1ncc2nc(-c3cc(F)cc(F)c3)c(=O)n(CCC#N)c2n1`, the max response amounted to 17.3%.

In the case of `Cc1nc2cnc(Nc3ccccc3)nc2n(C)c1=O`, the max response is 9.14%.

For the compound `COc1ccc(-n2c(=O)c(C)nc3cnc(Oc4ccccc4)nc32)cc1`, the max response came to 16.7%.

For `COc1ccccc1CCn1c(=O)c(-c2cc(F)cc(F)c2)nc2cncnc21`, the max response is -2.09%.
